This is an account of results in the supplement of paper PMC10338343.

± gives the standard deviation. The full ranking holds about 5,500 sequences; the median of “pre-steady-state target cleavage rate” is about 0.1, and the highest 2% start at about 0.64. This is one part of a sample in which the highest values are shown more often than they occur.

For this experiment, the system named is MIWI (PIWIL1) piRISC loaded with piRNA #2 (30 nt). The experiment is described as follows: pre-steady-state target cleavage rate (min^-1); MIWI and MILI are mouse PIWI proteins and EfPiwi is from a freshwater sponge; tags in brackets are library labels; higher = faster piRNA-guided slicing of the target. The following applies: guide: piRNA #2 5'p-UUAGGUAACCCAGUAGAUCCAGAGGAAUUC; auxiliary factor: 500 nM mouse GTSF1. The protocol:
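Cleave-'n-Seq: a library of target RNAs (target site embedded in constant flanks, ACAGCATTCCGCGTTAGTGATATCCG... 5' flank; DNA-blocked outside the site) at 0.1 nM was incubated with 1 nM active mouse MILI or MIWI piRISC (synthetic 5'-monophosphorylated piRNA guide) with or without 500 nM mouse GTSF1 at 33 °C for 1 min to 16 h. Uncleaved targets were sequenced and normalised to non-target controls, and the pooled three trials were fitted to a burst-and-steady-state model to give the pre-steady-state cleavage rate (min^-1; k3 is constrained to at most 1e-4). Sequence is the target site only; target names encode pairing extent (gX:gY) and contiguous / 1-mismatch / 2-mismatch / bulge geometry. Fits with R² ≤ 0 are excluded.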
Take CUAUUCCUCUUGAUCUACUGGGUUACCUAA: the “pre-steady-state target cleavage rate” value was found to be 0.767 ± 0.04.

As to CAAUUCCUCUGGUUCUACUGGGUUACCUUA, the “pre-steady-state target cleavage rate” value was 0.475 ± 0.066.

CAAUUCCACUCGAUCUACUGGGUUACCUAA: the “pre-steady-state target cleavage rate” value worked out at 0.798 ± 0.047.

CUUUACCUCUGGAUCUACUCGGUUACCUAA: the “pre-steady-state target cleavage rate” value stood at 0.0688 ± 0.0087.

With CUUAAGGACUGGAUCAACUGGCUUACCUAA, the “pre-steady-state target cleavage rate” value was 0.0268 ± 0.022.

Take CUAUACCUCUGCAUCUACUGGGUUACCUAA: the “pre-steady-state target cleavage rate” value was found to be 0.439 ± 0.042.

In the case of CUUUUCCUCACGAUCUACUGGGUUACCUAA, the “pre-steady-state target cleavage rate” value is 0.635 ± 0.051.

As for CAAUUCCUGUGGAUCUACAGGGUUACCUAA, the “pre-steady-state target cleavage rate” value was determined as 0.268 ± 0.036.

CUAUUCCUCUGGAUCUACUGGUUACCUAA: the “pre-steady-state target cleavage rate” value was determined as 0.104 ± 0.026.

Consider CAAUUCCUCUGGAUCUACUGGGUUACCUGAA, for which the “pre-steady-state target cleavage rate” value was found to be 0.438 ± 0.14.

On to CUUUUCCACUCGAUCUACUGGGUUACCUAA, for which the “pre-steady-state target cleavage rate” value is 0.547 ± 0.033.

Consider CUAUUCCUCUGGAUCUACUGGGUUACGUAA, for which the “pre-steady-state target cleavage rate” value amounted to 0.63 ± 0.047.

For CUAUUCCACUGGAUCUACUCGGUUACCUAA, the “pre-steady-state target cleavage rate” value stood at 0.0817 ± 0.018.

On to CAAUUCCUCUGGAUGUACUGGGUUACCUAA, for which the “pre-steady-state target cleavage rate” value worked out at 0.578 ± 0.054.

As for CUUAUCCUCUGGAUCUUCUGGGUAACCUAA, the “pre-steady-state target cleavage rate” value was 0.0522 ± 0.013.

For the sequence CUUAUCCUCUGGAUCUACUGGGUUACGUUA, the “pre-steady-state target cleavage rate” value is 0.469 ± 0.07.

Regarding CUAUUACCUCUGGAUCUACUGGGUUACCUAA, the “pre-steady-state target cleavage rate” value stood at 0.227 ± 0.041.

Consider CUAAUCCUCUGGAUCUACUGGGUUACCUAA, for which the “pre-steady-state target cleavage rate” value worked out at 0.412 ± 0.061.

Regarding CUUUACCUCUCGAUCUACUGGGUUACCUAA, the “pre-steady-state target cleavage rate” value was determined as 0.47 ± 0.033.

Consider GAAUUCCUCUGGUUCUACUGGGUUACCUAA, for which the “pre-steady-state target cleavage rate” value was found to be 0.678 ± 0.042.

As for GAAUUCCUCUCGAUCUACUCGGUUACCUAA, the “pre-steady-state target cleavage rate” value amounted to 0.123 ± 0.018.

Take CUUUUCCUCUGGAUCUACUGGUGUUACCUAA: the “pre-steady-state target cleavage rate” value came out at 0.00402 ± 0.0035.

As for CUUAAGGACGGAUCUACUGGGUUACCUAA, the “pre-steady-state target cleavage rate” value was found to be 0.0543 ± 0.039.

Consider GAAUUCCACUGGAUCUACUGCGUUACCUAA, for which the “pre-steady-state target cleavage rate” value is 0.744 ± 0.063.

With CUAUUCCUCUGGAACUUCUGGGUUACCUAA, the “pre-steady-state target cleavage rate” value came to 0.299 ± 0.036.

In the case of CUUAACCUCUGGAUCUACUGGUUACCUAA, the “pre-steady-state target cleavage rate” value amounted to 0.0564 ± 0.012.

For CUAUUCCUCUGAUCUACUGGGUUACCUAA, the “pre-steady-state target cleavage rate” value is 0.395 ± 0.048.

In the case of CUUAACCUCUCGUUCUACUGGGUUACCUAA, the “pre-steady-state target cleavage rate” value is 0.401 ± 0.044.

Consider CUAUUCCUCUCCAUCUACUGGGUUACCUAA, for which the “pre-steady-state target cleavage rate” value was determined as 0.647 ± 0.051.

Turning to CAAUACCUCUCGAUCUACUGGGUUACCUAA, the “pre-steady-state target cleavage rate” value came out at 0.625 ± 0.056.

Turning to CUUAACGUCUCGAUCUACUGGGUUACCUAA, the “pre-steady-state target cleavage rate” value was 0.357 ± 0.041.

Turning to CAAUUCCUCUGGAUCUACUGGAGUUACCUAA, the “pre-steady-state target cleavage rate” value was 0.00382 ± 0.0035.

On to GAAUUCCACUGGAUCUACUGGGUUAGCUAA, for which the “pre-steady-state target cleavage rate” value worked out at 0.668 ± 0.12.

For the sequence GAAUUCCUCUGGAUCUAGUGGGAUACCUAA, the “pre-steady-state target cleavage rate” value was determined as 0.0616 ± 0.011.

On to CUUAUCCUCUCGAUCUACUGGGUUACCUUA, for which the “pre-steady-state target cleavage rate” value was determined as 0.436 ± 0.032.

For the sequence CUAUUCCUCUGGAUCUACUGUGUUACCUAA, the “pre-steady-state target cleavage rate” value was 0.696 ± 0.073.

Consider CUUUUCCUCUGGAUCUACUGCCUUACCUAA, for which the “pre-steady-state target cleavage rate” value was determined as 0.0739 ± 0.012.

In the case of GAAUUCCUCUGGAUCUACUGGAGUUACCUAA, the “pre-steady-state target cleavage rate” value stood at 0.00576 ± 0.0035.

As to CAAUUCCUCUGGAUCUACAGGGUUAGCUAA, the “pre-steady-state target cleavage rate” value came out at 0.157 ± 0.054.

Consider CAAUUCCUCAGGUUCUACUGGGUUACCUAA, for which the “pre-steady-state target cleavage rate” value was found to be 0.709 ± 0.054.

As for CUUAACCACUGGAUCUACUCGGUUACCUAA, the “pre-steady-state target cleavage rate” value amounted to 0.0483 ± 0.01.

With CUUAUCCUCUGGAUCUACUGGGUUACAUAA, the “pre-steady-state target cleavage rate” value amounted to 0.742 ± 0.048.

As to GAAUUCCUCUCGUUCUACUGGGUUACCUAA, the “pre-steady-state target cleavage rate” value came out at 0.793 ± 0.058.

Turning to GAAUUCCUCUCGAUCUUCUGGGUUACCUAA, the “pre-steady-state target cleavage rate” value worked out at 0.62 ± 0.064.

For the sequence CUUAACCUGCUGGAUCUACUGGGUUACCUAA, the “pre-steady-state target cleavage rate” value is 0.356 ± 0.036.

On to CAAUUCCUCUGGAUCUACUGGGUUACCAUA, for which the “pre-steady-state target cleavage rate” value amounted to 0.518 ± 0.076.

For the sequence CUAUUCCUCUGGUUCUACUGGGUUACCUUA, the “pre-steady-state target cleavage rate” value amounted to 0.371 ± 0.057.

As to CUAUUCCUCUGGAUCUACUGGGUUACCAUAA, the “pre-steady-state target cleavage rate” value amounted to 0.553 ± 0.069.

Regarding CUUAACCUCUGGUUCUACUGGCUUACCUAA, the “pre-steady-state target cleavage rate” value came to 0.112 ± 0.014.

With GAAUUCCUCUGCAUCUACUGCGUUACCUAA, the “pre-steady-state target cleavage rate” value turned out to be 0.591 ± 0.054.

Regarding CAAUUCCUCUGGCAUCUACUGGGUUACCUAA, the “pre-steady-state target cleavage rate” value is 0.636 ± 0.17.

On to CUUAAGGAGUGGAUCAACUGGGUUACGUAA, for which the “pre-steady-state target cleavage rate” value was 0.053 ± 0.014.

Consider GAAUUCCUCUGGAUCUUCUGGGAUACCUAA, for which the “pre-steady-state target cleavage rate” value amounted to 0.108 ± 0.018.

On to CAAUUCCACUGGAUCUACUGGGUUACGUAA, for which the “pre-steady-state target cleavage rate” value is 0.419 ± 0.081.

GAAUUCCUCAGGUUCUACUGGGUUACCUAA: the “pre-steady-state target cleavage rate” value amounted to 0.539 ± 0.049.

As to GUAUUCCUCAGGAUCUACUGGGUUACCUAA, the “pre-steady-state target cleavage rate” value was 0.0863 ± 0.033.

With CUUUUCCUCUGGAACUAGUGGGUUACCUAA, the “pre-steady-state target cleavage rate” value came to 0.204 ± 0.025.

In the case of GAAUUCCUCUCGAUCUACUGGGUUACCUAA, the “pre-steady-state target cleavage rate” value worked out at 0.642 ± 0.068.

For CAAUACCUCUGGUUCUACUGGGUUACCUAA, the “pre-steady-state target cleavage rate” value worked out at 0.909 ± 0.066.

Regarding CUAUUCCUCUGGAACUACUGGGUUACGUAA, the “pre-steady-state target cleavage rate” value is 0.47 ± 0.031.

Consider GAUUUCCUCUGGUUCUACUGGGUUACCUAA, for which the “pre-steady-state target cleavage rate” value is 0.524 ± 0.046.

CAAAAGCUCUGGAUCUACUGGGUUACCUAA: the “pre-steady-state target cleavage rate” value worked out at 0.105 ± 0.025.

Consider CAAAUCCUCUCGAUCUACUGGGUUACCUAA, for which the “pre-steady-state target cleavage rate” value came out at 0.641 ± 0.05.

GAAUUCCUCUGGUUCUACUGGGUUACGUAA: the “pre-steady-state target cleavage rate” value worked out at 0.618 ± 0.035.

Regarding CUUUUCCUCUGGAUCUACUGGGUUACGUUA, the “pre-steady-state target cleavage rate” value came to 0.374 ± 0.044.

On to CUUUUCCGUCUGGAUCUACUGGGUUACCUAA, for which the “pre-steady-state target cleavage rate” value turned out to be 0.385 ± 0.039.

For CUUUUCCUCUGGAUCUAGAGGGUUACCUAA, the “pre-steady-state target cleavage rate” value was found to be 0.022 ± 0.0052.

Consider CUUAAGCAGAGGAUCUACUGGGUUACCUAA, for which the “pre-steady-state target cleavage rate” value worked out at 0.0315 ± 0.0087.

In the case of CUUAAGGUGAGGAUCUACUGGGUUACCUAA, the “pre-steady-state target cleavage rate” value was found to be 0.0307 ± 0.01.

With CUUAUCCUCUGGAUCUACUGGGUUACCGUAA, the “pre-steady-state target cleavage rate” value is 0.344 ± 0.063.

With CUUAUCCUCUGGAUCUACUGGGUUAACUAA, the “pre-steady-state target cleavage rate” value stood at 0.407 ± 0.071.

For the sequence CUUUUCCUCUGCAUCUACUGGGAUACCUAA, the “pre-steady-state target cleavage rate” value is 0.128 ± 0.018.

In the case of CAAUUCCUCUGGAUCUGCUGGGUUACCUAA, the “pre-steady-state target cleavage rate” value came out at 0.641 ± 0.08.

As to “CUUUUCCUCUGGAUCUACUGGGUUACCUAA [g2:g27:cont:t1A]”, the “pre-steady-state target cleavage rate” value is 0.408 ± 0.057.

For CAAUUCCUCAGGAUCUACUGCGUUACCUAA, the “pre-steady-state target cleavage rate” value was 0.674 ± 0.071.

Take CUUAAGGACUGGAUCUACUGGGUUACCAUAA: the “pre-steady-state target cleavage rate” value is 0.051 ± 0.039.
